# Results from PubChem BioAssay AID2732 (Emory University Molecular Libraries Screening Center, 2010).
# The whole screen tested about 220,000 compounds, of which about 8,200 (3.7%) were called active.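 Rule for the calls: active = compounds that reduced the stress-induced luciferase reporter signal by more than about 70% of percent inhibition (limit read from the data); inactive = the rest.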 The entries come from a sample that favours actives as a whole.
# Test: blockers of ER-stress CHOP reporter expression – cell-based, unfolded protein response, luciferase reporter, primary screen (AID 2732);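 note: 0% = tunicamycin plus vehicle and 100% = wells without tunicamycin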
# Conditions: CHO-K1 CHOP-promoter luciferase, tunicamycin-induced, 15-18 h; at 10 µM; active compounds read high
row,SMILES,inhibition
1,Cc1cc(C(F)(F)F)nn1-c1nc(-c2ccco2)cc(C(F)(F)F)n1,30.6% (inactive)
2,S=C(NCCc1ccccc1)NCc1ccccc1Cl,76.7% (active)
3,Cc1ccccc1Cn1c2ccccc2c2cnn(CC(=O)NCc3ccco3)c(=O)c21,90.4% (active)
4,CCc1cc(C(=O)c2ccc(OC)cc2)c(NC(=O)CN2CCN(C)CC2)s1,9.91% (inactive)
5,CN(C)NC(=O)c1csnc1-c1c(Cl)cccc1Cl,-5.93% (inactive)
6,Cc1nnsc1C(=O)NCc1c(F)cccc1Cl,15.1% (inactive)
7,Brc1ccc(-c2csc(N/N=C/c3ccc4c(c3)OCO4)n2)cc1,26.8% (inactive)
8,COc1ccc(NC(=O)/C(C#N)=C\c2cc(OC)c(OCc3ccc(C(=O)O)cc3)cc2Br)cc1,103% (active)
9,O=C(NNC(=S)NC1CC2CCC1C2)c1ccc(Cl)cc1 (configuration not stated),-10.6% (inactive)
10,Cc1onc(-c2ccc(Cl)cc2)c1-c1ccnn1S(=O)(=O)c1ccc(Cl)cc1,57.9% (inactive)
11,CCOc1ccccc1N1CN(Cc2ccccc2)CNC1=S,3.01% (inactive)
12,Cc1noc(C)c1COc1ccc2ccc(=O)oc2c1,2.13% (inactive)
13,Cc1ccc(S(=O)(=O)/N=C(/Nc2ccccn2)c2ccc(Cl)cc2)cc1,14.2% (inactive)
14,COCCCn1c(-c2cccs2)nc2nc3ccccc3nc21,-15% (inactive)
15,CCOc1cc2[nH]c(=S)n(Cc3ccc(C(=O)NCCOC)cc3)c(=O)c2cc1OCC,9.91% (inactive)
16,O=C(NC(=S)Nc1cccc2c(O)cccc12)c1cccc(Br)c1,32.1% (inactive)
17,CCOC(=O)c1[nH]cnc1C(=O)Nc1ccccc1C,-6.79% (inactive)
18,CC(C)NC(=O)c1ccc(Cl)cc1Cl,12.1% (inactive)
19,Cc1ccc(OC(=O)c2c(C)nn(-c3ccccc3)c2C)cc1,5.12% (inactive)
20,COC(=O)c1ccccc1OCC(=O)N1CCN(c2ccc(Cl)cc2)CC1,22.2% (inactive)
21,Cc1c(C(=O)N/N=C/c2ccccc2)[nH]c2c([N+](=O)[O-])cccc12,20% (inactive)
22,N=c1c2c(-c3ccccc3)c(-c3ccccc3)oc2ncn1Cc1ccco1,92.2% (active)
23,COc1ccc(/C=C/C(=O)Nc2c(C)nn(C)c2C)cc1COc1ccc(Br)cc1,105% (active)
24,CCc1ccccc1NC(=O)CSc1nnc(CCNC(=O)OC(C)(C)C)o1,15.9% (inactive)
25,CNC(=O)c1cccc2nc3ccccc3nc12,-2.58% (inactive)

row,SMILES,inhibition
1,COC(=O)c1cc(C)sc1NC(=O)CC1Nc2ccccc2NC1=O (configuration not stated),51.1% (inactive)
2,COc1ccc(NS(=O)(=O)c2ccc(NC(=O)C(C)(C(F)(F)F)C(F)(F)F)cc2)nn1,-4.95% (inactive)
3,CC(C)(CCl)C(=O)Nc1ccc(Sc2ccc(F)cc2)cc1,68% (inactive)
4,O=C(O)CC12CC3CC(C1)CC(n1ncc(NCc4ccc(F)cc4)c(Cl)c1=O)(C3)C2,-5.94% (inactive)
5,C/C=C(/C)C(=O)O[C@@H]1c2cc3c(c4c2[C@@]2(CO4)C(=O)C(OC)=C(OC)C=C2C[C@@H](C)[C@H]1C)OCO3,2.19% (inactive)
6,O=C(NCc1ccccc1)c1ccc(S(=O)(=O)Nc2cccc(C(F)(F)F)c2)cc1,26.6% (inactive)
7,CCC(C)NC(=O)c1c(N)n(/N=C/c2cccs2)c2nc3ccccc3nc12 (configuration not stated),67.4% (inactive)
8,C#CCNc1nc(C(C)C)nc2c1nnn2Cc1ccccc1F,89.8% (active)
9,O=C(NC1CC1)c1cccc(Br)c1,20.9% (inactive)
10,COc1ccc(NC(=O)CCN2C(=O)/C(=C/c3ccc4c(c3)OCO4)SC2=S)cc1,-8.39% (inactive)
11,CSCCC1NC2(C(=O)Nc3ccc(Cl)cc32)[C@@H]2C(=O)N(C3CCCC3)C(=O)[C@H]12 (some centres not stated),85.7% (active)
12,Cc1ccc(Cc2nc(-c3cccc(C)c3)no2)cc1,83.2% (active)
13,Cc1ccc(OCC(=O)Nc2ccc(-c3nc4ncccc4o3)cc2)cc1,-4.24% (inactive)
14,CCCCN1C(=O)/C(=C2/C=CC=CN2C)SC1=S,-3.04% (inactive)
15,CCCCCOC(=O)NCCOC(=O)Nc1ccc(C(=O)OCC)cc1,83.8% (active)
16,COc1ccc(Cc2cc(-c3ccc(F)cc3)n[nH]c2=O)cc1,15.3% (inactive)
17,CCNC(=S)N1CCN(c2ncccn2)CC1,6.67% (inactive)
18,Nc1nc(SCc2ccccc2Cl)n[nH]1,6.63% (inactive)
19,Cc1onc(-c2c(Cl)cccc2Cl)c1C(=O)NNC(=O)c1c(-c2c(Cl)cccc2Cl)noc1C,-2.75% (inactive)
20,CCc1ccc(S(=O)(=O)Nc2ccc(C)c(NS(C)(=O)=O)c2)cc1,16.4% (inactive)
21,CNC(=O)c1nnc(Cc2ccc(Cl)cc2)o1,84.2% (active)
22,COC(=O)c1c(C(=O)OC)c2n(c1C)CCS2,14.2% (inactive)
23,CC(=O)Nc1ccc(NC(=O)c2sc3nc4c(c(-c5ccc(C)cc5)c3c2N)CCC4)cc1,78.3% (active)
24,CC(C)(C)C1C/C(=C/c2ccco2)C(=O)/C(=C/c2ccco2)C1 (configuration not stated),108% (active)
25,CCCOc1ccc(-c2nc(N)n[nH]2)cc1,20.8% (inactive)

row,SMILES,inhibition
1,CCOC(=O)/C(C#N)=C/c1ccc(OCC(=O)Nc2ccccc2)c(OC)c1,77.3% (active)
2,C/C(=N\N)c1c(-c2ccccc2)c2cc(Br)ccc2[nH]c1=O,-1.78% (inactive)
3,CCC(=O)c1ccc(OCC(=O)Nc2ccc3nc(C)sc3c2)cc1,0.17% (inactive)
4,O=C(CCCN1C(=O)/C(=C/c2ccccc2)SC1=S)Nc1ccc(O)cc1,58.8% (inactive)
5,CCn1c(SCc2ccc(C)cc2)nnc1-c1nn(-c2ccccc2)ccc1=O,28.9% (inactive)
6,CCc1ccccc1N1CN(Cc2ccco2)CNC1=S,-7.09% (inactive)
7,COC(=O)c1ccccc1N=Nc1c(C)[nH][nH]c1=O,14.2% (inactive)
8,CCn1c2ccccc2c2cc(NC(=O)Nc3ccc([N+](=O)[O-])cc3C)ccc21,31.1% (inactive)
9,Cc1ccc(NC(=O)c2c(NC(=O)CCC(=O)O)sc3c2CCCCC3)cc1,5.76% (inactive)
10,CCOC(=O)N1CCN(C(=O)c2ccc(S(=O)(=O)c3ccc(C)cc3)c(NC(C)=O)c2)CC1,33.2% (inactive)
11,COc1ccc(/C=N/NC(=O)Cn2cc(C(F)(F)F)ccc2=O)cc1,-10.7% (inactive)
12,CC(=O)c1ccc2c(c1)OCCOCCOc1ccc(C(C)=O)cc1OCCOCCO2,1.66% (inactive)
13,CCOC(=O)/C(=C\c1ccc([N+](=O)[O-])cc1)C(=O)c1cc(C(C)=O)c(Nc2ccccc2)s1,112% (active)
14,CCc1ccc(NC(=O)Cn2nc(C)c([N+](=O)[O-])c2C)cc1,14.9% (inactive)
15,COC(=O)/C=C(\Oc1ccccc1)C1(O)CCCCC1,7.27% (inactive)
16,Cc1ccc(O)c(NC(=O)COc2cc(C)ccc2C)c1,5.05% (inactive)
17,CCCCCCOC(=O)NCC(O)c1ccccc1 (configuration not stated),1.35% (inactive)
18,COc1ccc(CNC(=O)CCC(=O)Nc2nnc(C(C)C)s2)cc1,11.9% (inactive)
19,CCOC(=O)N1CCN(Cc2nc(N)nc(Nc3ccc(C)cc3)n2)CC1,30.1% (inactive)
20,COC(=O)c1cc(Cl)c(NC(=O)c2ccco2)cc1OC,-8.18% (inactive)
21,Cc1ccc(C)c(SCc2nc3sc(C(=O)O)c(C)c3c(=O)[nH]2)c1,5.2% (inactive)
22,Cc1ccc(C2(c3ccc(C)cc3)NC(=O)N(Cc3c(C)noc3C)C2=O)cc1,92.8% (active)
23,COc1cc(/C=N/Nc2nc3ccccc3s2)ccc1O,3.98% (inactive)
24,CC(C)(C)C(=O)NC(NC(=S)Nc1ccc(S(N)(=O)=O)cc1)C(Cl)(Cl)Cl (configuration not stated),-6.4% (inactive)
25,COc1ccc(-c2nc(-c3ccccc3)no2)c(OC)c1,81.4% (active)

row,SMILES,inhibition
1,O=C(Cc1nc2ccccc2[nH]c1=O)c1ccc(Cl)cc1,-13.2% (inactive)
2,Cc1ccc(NC(=S)NC(NC(=O)Cc2cccc3ccccc23)C(Cl)(Cl)Cl)cc1 (configuration not stated),110% (active)
3,N#CC1=C(N)Oc2c(ccc3cccnc23)C1c1ccncc1 (configuration not stated),-1.42% (inactive)
4,O=C1NC(=Nc2ccc(Cl)cc2)SC1Cc1cccc(Cl)c1Cl (configuration not stated),94.3% (active)
5,O=c1[nH]c2ccccc2n2c(-c3ccccc3)nnc12,10.4% (inactive)
6,CC(C)Cc1nnc(NC(=O)CCC(=O)Nc2ccc3cn[nH]c3c2)s1,-20.9% (inactive)
7,O=C1CCCCC1C(=O)c1ccccc1 (configuration not stated),8.57% (inactive)
8,Cc1cccc(Cn2c(SCCO)nc3c2c(=O)n(C)c(=O)n3C)c1,16.8% (inactive)
9,CCCN(CC1COc2ccccc2O1)C(=S)Nc1ccc(C)cc1 (configuration not stated),28.3% (inactive)
10,O=C(O)CCc1cccnc1,16.7% (inactive)
11,C=C(C)C(=O)O[C@H]1C/C(C)=C\C(=O)/C=C(\C)[C@H](O)[C@@H]2OC(=O)C(=C)[C@@H]21,107% (active)
12,Cc1ccc(C(=O)NC(=S)Nc2ccc3[nH]c(=O)[nH]c3c2)cc1C,1.63% (inactive)
13,Cc1cc(NC(=O)CSc2nc3ccccc3n2CC(C)C)no1,-2.4% (inactive)
14,CCCNc1c(N)c(=O)c1=O,3.2% (inactive)
15,Cc1ccc(-c2cc(C(=O)N/N=C/C=C/c3ccccc3)n[nH]2)o1,13.4% (inactive)
16,Cc1cc2cc3c(cc2nc1SCC(=O)Nc1c(C)cccc1C)CCC3,79.2% (active)
17,Cc1cc(NC(=O)CSc2nc(C(C)C)nc3sc4c(c23)CCC(C)C4)no1 (configuration not stated),78.5% (active)
18,CC(C)(C)C(=O)Cn1c(NCCO)nc2ccccc21,9.85% (inactive)
19,COc1ccccc1-n1c(-c2cc(-c3ccco3)[nH]n2)n[nH]c1=S,-7.77% (inactive)
20,CCCCN1Cc2c(nc3cc(-c4ccccc4)[nH]n3c2=O)C1=O,-7.2% (inactive)
21,Cc1ccc(S/C(=N\S(=O)(=O)c2ccc(Cl)cc2)c2ccccc2)cc1,85.7% (active)
22,CC(C)(C)c1nc(NCC2CCCO2)c2nnn(Cc3ccccc3)c2n1 (configuration not stated),71.1% (active)
